According to PubChem BioAssay (NCATS):
Records with an inconclusive call do not appear. Values without a mark were called inactive. Calls follow the shape of the dose curve; as a rule, active = well fitted inhibition curve with a large enough effect; inconclusive = small, poorly fitted or top-dose-only effect; inactive = flat fitted curve, though single readings scatter.

The compounds below were run against Calcium and integrin-binding protein 1 (Homo sapiens) (UniProt Q99828) (assay: Primary qHTS for Identification of Calcium Integrin Binding Protein 1 (CIB1) Competitor (AID 1508620;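 also: GST tagged CIB1 binding a fluorescein labelled alphaIIb integrin peptide tracer; top concentration of the series differs between compounds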)). Details: CIB1-GST / FITC-alphaIIb peptide fluorescence polarization; series mostly up to 114 µM; activity change, negative = inhibition: at the top concentration.
In short: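 Fluorescence polarization competition: CIB1-GST (1 uM final) preincubated with compound 15 min at room temperature, then FITC-labeled alphaIIb peptide (100 nM final) added for another 15 min. Polarization read at Ex 480/Em 540.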
% is scaled to controls: 0 for no effect and ±100 for the full control effect.

Chain of Calcium and integrin-binding protein 1 (Homo sapiens) (Q99828 whole entry, looked up): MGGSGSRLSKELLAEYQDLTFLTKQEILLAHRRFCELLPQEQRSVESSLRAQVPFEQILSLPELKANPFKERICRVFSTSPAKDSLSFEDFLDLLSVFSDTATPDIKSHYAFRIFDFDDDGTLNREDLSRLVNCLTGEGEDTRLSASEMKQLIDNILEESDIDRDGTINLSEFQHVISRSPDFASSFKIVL

SMILES	activity change, negative = inhibition [%]
COc1ccc(-c2nnc(NC(=O)Nc3ccc4ccccc4c3)s2)cc1OC	8.68
COc1cccc(CN2C(=O)c3ccccc3NC2c2ccc(OC)c(COc3c(C)cc(NC(C)=O)cc3C)c2)c1 (stereo not given)	-2.26
O=C(Nc1ccc(Cl)c(Cl)c1)Nc1ncc(-c2ccncc2)s1	-2.01
Cc1ccc(CNc2ccc(N3CCNCC3)cc2)cc1	-8.02
O=C(Nc1ccc2c(c1)OCO2)Nc1nnc(-c2ccncc2)s1	-0.369
CCn1cnc2c(NCCc3cccnc3)nc(C#N)nc21	6.06
Cc1ccsc1CNc1ncnc2ccc(-c3ccc4c(c3)OCO4)cc12	7.49
O=C(Nc1ncc(Cc2ccc(C(F)(F)F)cc2)s1)c1cnc(-c2ccccc2)s1	7.75
Cc1ccc(-c2nn3c(C)nnc3s2)cc1NCc1ccc(-c2cccc(Cl)c2)o1	-5.42
O=C1CCCC2=C1C(c1[nH]ncc1Cl)N=C(c1nc3ccccc3o1)N2 (stereo not given)	-11.5
COC/C=C/c1cc(F)c(S(=O)(=O)N2CCN(S(=O)(=O)c3ccc4c(c3)OCCO4)CC2)cc1F	-2.4
c1cncc(-c2ccc(CNc3nc(N4CCOCC4)nc4ccccc34)cc2)c1	5.6
Cc1ccc(OCCn2c(CCNC(=O)C3CCCCCC3)nc3ccccc32)cc1	7.72
Cc1cc(C)nc(NC(=S)N2CCN(c3cc(Cl)c(Cl)c(Cl)c3)CC2)c1	5.25
Oc1cc(Nc2ccncc2)cc2cccnc12	-17.6
CC(=O)Nc1sc2c(c1-c1ccc3nsnc3c1)CCNC2	-9.3
O=C1CCCC2=C1C(c1cccnc1Cl)N=C(Nc1nc3ccccc3o1)N2 (stereo not given)	-12.3
N#Cc1nc(NC2CCCC2)c2ncn(-c3cc(F)cc(F)c3)c2n1	-1.93
O=C(O)c1cccnc1SC1=NS(=O)(=O)c2ccccc21	-2.75
Brc1ccccc1-c1nc(NCc2ccc(-c3cccnc3)cc2)c2ccccc2n1	5.55

SMILES	activity change, negative = inhibition [%]
CC(C)(C)OC(=O)NCC(=O)NNC(=O)C(C(=O)OCc1ccccc1)c1ccccc1 (stereo not given)	1.53
FC(F)(F)c1ccccc1-c1nc(NCc2ccc(-c3ccc4c(c3)OCCO4)cc2)c2ccccc2n1	7.58
COc1ccc(C2Nc3ccccc3C(=O)N2Cc2ccccn2)cc1COc1ccc(NC(C)=O)cc1 (stereo not given)	0.0263
CC(C)Nc1cccc(S(=O)(=O)N2CCCN(S(=O)(=O)c3ccc4c(c3)OCCO4)CC2)c1	-3.99
Cc1ccc(N2CCC(CNc3nc(-c4ccccc4C(C)C)ncc3C)CC2)cn1	0.371
Cc1cc2c(s1)c1cnn(Cc3ccc(Cl)c(F)c3)c(=O)c1n2C	3.28
Cc1ccc(S(=O)(=O)N2CCN(S(=O)(=O)c3ccc4c(c3)OCCO4)CC2)cc1	-4.36
O=S(=O)(NCCCCCCNS(=O)(=O)c1c(F)cccc1F)c1ccc2c(c1)OCCO2	-0.125
CC(C)(C)NS(=O)(=O)c1cccc(Nc2nn3c(=O)c4ccccc4nc3s2)c1	4.43
Cc1cc(C)n2ncc(C(=O)NCc3ccccc3)c2n1	1.05
O=C1CCCC2=C1C(c1[nH]ncc1Br)N=C(Nc1nc3ccccc3o1)N2 (stereo not given)	-18.5
COc1ccc(CNc2ccc(N3CCN(C(C)=O)CC3)cc2)cc1OC	-7.46
O=C(CN1C(=O)N/C(=C\c2cn(-c3cccc(C(=O)O)c3)cn2)C1=O)Nc1ccccc1Cl	-6.35
CS(=O)(=O)c1ccc(-c2csc(N3CCC(C(N)=O)CC3)n2)cc1	6.89
COc1ccc2nc(-c3ccc(N(C)C)cc3)sc2c1	1.67
c1c[nH]c(C2CCN(c3ncc(-c4ccc5c(c4)OCCCO5)s3)CC2)n1	-11.3
CCOC(=O)c1ccc(-c2ccc3ncnc(NCc4ncc[nH]4)c3c2)o1	-5.02
Cc1cc(C)nc(Nc2nnc(N3CCN(c4cccc(C(F)(F)F)c4)CC3)s2)c1	-0.547
COc1ccc(CNc2ccc(-c3nc4ccccc4[nH]3)cc2)cc1OC	-9.71
C(=Nc1cccnc1)c1cccs1	1.85
